# Experimental data reported in the supplement of paper PMC9262897, “Low-cost anti-mycobacterial drug discovery using engineered E. coli” (Nature Communications, 2022).
# Counter-ions that a name gives are not always drawn. ± gives the standard deviation of the averaged measurements.
# Assays:
# Assay in all cases: growth (OD600 after 10 h); higher = more growth (less inhibition)
# [1] = test system: E. coli TESEC Alr+ wild-type control; conditions: compound 0.1 mM; raw OD600 reference: median of DMSO wells 0.241, cell-free background 0.041
# Experimental: (§1)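 TESEC Mtb Alr E. coli, or the Alr+ wild-type control, in 384-well plates with Prestwick library compounds at 0.1 mM and 1% DMSO, across arabinose induction levels of 1E3 to 1E7 nM. Growth is read as OD600 after 10 h at 37 °C in triplicate biological replicates.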
# [2] = test system: E. coli TESEC Mtb Alr; conditions: compound 0.1 mM
# Experimental: as §1
# [3] = test system: E. coli TESEC Mtb Asd; conditions: compound 0.1 mM
# Experimental: (§2)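 TESEC E. coli strains in which the native enzyme is deleted and replaced by arabinose-inducible Mtb Asd, DapB, CysH or TrpD, each grown in its selective medium. Strains were screened against the Prestwick library at 0.1 mM and 1% DMSO in 384-well format at low and high arabinose induction. Growth is read as OD600 after 10 h in triplicate.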
# [4] = test system: E. coli TESEC Mtb Alr; conditions: compound 0.1 mM; remark: listed apart in the source
# Experimental: (§3)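 TESEC Mtb Alr E. coli (ΔaraC ΔtolC ΔentC Δalr ΔdadX, arabinose-inducible Mtb Alr) or the Alr+ wild-type control strain, grown in defined M9-fructose medium without D-alanine in 96-well plates with Prestwick library compounds at 0.1 mM and 1% DMSO. Low Alr induction is 0.1 µM arabinose and high induction is 10 mM arabinose.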
# [5] = test system: E. coli TESEC Alr+ wild-type control; conditions: compound 0.1 mM; raw OD600 reference: median of DMSO wells 0.49, cell-free background 0.052
# Experimental: as §3
# [6] = test system: E. coli TESEC Mtb DapB; conditions: compound 0.1 mM
# Experimental: as §2
# [7] = arabinose 1000 nM, raw OD600 reference: median of DMSO wells 0.294, cell-free background 0.041
# [8] = arabinose 10000 nM, raw OD600 reference: median of DMSO wells 0.264, cell-free background 0.041
# [9] = arabinose 100000 nM, raw OD600 reference: median of DMSO wells 0.201, cell-free background 0.041
# [10] = arabinose 1000000 nM, raw OD600 reference: median of DMSO wells 0.193, cell-free background 0.041
# [11] = arabinose 10000000 nM, raw OD600 reference: median of DMSO wells 0.146, cell-free background 0.041
# [12] = arabinose induction (level): High, raw OD600 reference: median of DMSO wells 0.331, cell-free background 0.041
# [13] = arabinose induction (level): Low, raw OD600 reference: median of DMSO wells 0.417, cell-free background 0.041
# [14] = arabinose 100 nM, raw OD600 reference: median of DMSO wells 0.413, cell-free background 0.052
# [15] = arabinose 10000000 nM, raw OD600 reference: median of DMSO wells […], cell-free background 0.052
SMILES,growth [1],"growth [2, 7]","growth [2, 8]","growth [2, 9]","growth [2, 10]","growth [2, 11]","growth [3, 12]","growth [3, 13]","growth [4, 14]","growth [4, 15]",growth [5],"growth ([6]; arabinose induction (level): High, raw OD600 reference: median of DMSO wells […], cell-free background 0.041)","growth ([6]; arabinose induction (level): Low, raw OD600 reference: median of DMSO wells 0.227, cell-free background 0.041)"
CC(=O)O[C@H]1C[C@@H]2CC[C@@H]3[C@H](CC[C@@]4(C)[C@H]3C[C@H]([N+]3(C)CCCCC3)[C@@H]4OC(C)=O)[C@@]2(C)C[C@@H]1[N+]1(C)CCCCC1 [Pancuronium bromide],0.232 ± 0.0035,0.318 ± 0.0065,0.2563 ± 0.0013,0.194 ± 0.021,0.168 ± 0.0052,0.154 ± 0.0046,0.242 ± 0.064,0.407 ± 0.014,0.421 ± 0.026,0.349 ± 0.019,,,
O=[N+]([O-])O[C@H]1CO[C@H]2[C@@H]1OC[C@H]2O[N+](=O)[O-] [Isosorbide dinitrate],0.243 ± 0.013,0.32 ± 0.014,0.263 ± 0.0089,0.217 ± 0.025,0.185 ± 0.0031,0.159 ± 0.0026,0.476 ± 0.013,0.419 ± 0.07,0.4084 ± 0.0022,0.343 ± 0.014,0.474 ± 0.092,,
COc1cccc(C2(O)CCCCC2CN(C)C)c1 (stereo not given) [Tramadol hydrochloride],0.238 ± 0.0082,0.308 ± 0.012,0.271 ± 0.0049,0.193 ± 0.0059,0.193 ± 0.012,0.1352 ± 0.00092,0.31 ± 0.028,0.403 ± 0.065,0.4058 ± 0.0034,0.327 ± 0.016,0.476 ± 0.013,,
CCN(C)C(=O)Oc1cccc([C@H](C)N(C)C)c1 [Rivastigmine],0.243 ± 0.0069,0.293 ± 0.004,0.302 ± 0.0098,0.213 ± 0.02,0.19 ± 0.021,0.156 ± 0.0029,0.325 ± 0.068,0.343 ± 0.067,0.418 ± 0.0056,0.342 ± 0.016,0.504 ± 0.066,,
CCC(=O)O[C@@](Cc1ccccc1)(c1ccccc1)[C@@H](C)CN(C)C [Levopropoxyphene napsylate],0.178 ± 0.0045,0.249 ± 0.005,0.283 ± 0.012,0.176 ± 0.014,0.1558 ± 0.001,0.15 ± 0.0048,0.169 ± 0.019,0.388 ± 0.047,0.4145 ± 0.0027,0.323 ± 0.013,0.566 ± 0.042,,
CNC(C)(C)Cc1ccccc1 [Mephentermine hemisulfate],0.247 ± 0.0094,0.303 ± 0.018,0.274 ± 0.0032,0.224 ± 0.012,0.193 ± 0.0098,0.138 ± 0.0038,0.273 ± 0.036,0.433 ± 0.033,0.402 ± 0.0066,0.381 ± 0.03,,,
CC[C@@]1([C@@H]2O[C@@H]([C@H]3O[C@@](O)(CO)[C@H](C)C[C@@H]3C)C[C@@H]2C)CC[C@H]([C@]2(C)CC[C@]3(C[C@H](O)[C@@H](C)[C@@H]([C@@H](C)[C@@H](OC)[C@H](C)C(=O)O)O3)O2)O1 [Monensin sodium salt],0.218 ± 0.0078,0.279 ± 0.017,0.264 ± 0.0038,0.207 ± 0.028,0.159 ± 0.0076,0.138 ± 0.0041,0.295 ± 0.028,0.408 ± 0.016,0.384 ± 0.007,0.149 ± 0.013,0.408 ± 0.05,,
C[C@]12COC(=O)C[C@@H]1CC[C@@H]1[C@@H]2CC[C@@]2(C)[C@H]1CC[C@]2(C)O [Oxandrolone],0.157 ± 0.0027,0.189 ± 0.0087,0.232 ± 0.0096,0.126 ± 0.0067,0.105 ± 0.005,0.12 ± 0.0015,0.148 ± 0.0058,0.319 ± 0.033,0.42 ± 0.0079,0.246 ± 0.019,0.435 ± 0.042,,
C[C@H](N)[C@H](O)c1ccc(O)c(O)c1 [Levonordefrin],0.1755 ± 0.00087,0.276 ± 0.013,0.26 ± 0.0038,0.206 ± 0.0036,0.118 ± 0.0043,0.131 ± 0.0047,0.194 ± 0.014,0.357 ± 0.0047,0.398 ± 0.024,0.371 ± 0.017,0.465 ± 0.099,,
OC(c1ccccc1)(c1ccccc1)C1CCNCC1 [Azacyclonol],0.222 ± 0.014,0.294 ± 0.011,0.269 ± 0.0093,0.2264 ± 0.00067,0.166 ± 0.0076,0.136 ± 0.0054,0.296 ± 0.07,0.442 ± 0.019,0.412 ± 0.011,0.333 ± 0.035,0.523 ± 0.032,,
C[N+](C)(C)CCCCCCCCCC[N+](C)(C)C [Decamethonium bromide],0.246 ± 0.0085,0.286 ± 0.015,0.2525 ± 0.0016,0.214 ± 0.022,0.208 ± 0.003,0.13 ± 0.0017,0.369 ± 0.032,0.444 ± 0.043,0.39 ± 0.017,0.376 ± 0.022,,,
C[C@]12CC[C@@H]3c4ccc(OC(=O)N(CCCl)CCCl)cc4CC[C@H]3[C@@H]1CC[C@@H]2O [Estramustine],0.248 ± 0.0012,0.306 ± 0.011,0.284 ± 0.01,0.212 ± 0.011,0.147 ± 0.009,0.1686 ± 0.00066,0.207 ± 0.025,0.189 ± 0.049,0.396 ± 0.014,0.31 ± 0.0085,,,
C=C1CC[C@@]2(O)[C@H]3Cc4ccc(O)c5c4[C@@]2(CCN3CC2CC2)[C@H]1O5 [Nalmefene hydrochloride],0.238 ± 0.013,0.3098 ± 0.003,0.274 ± 0.0086,0.157 ± 0.0079,0.19 ± 0.005,0.1356 ± 0.0009,0.193 ± 0.041,0.328 ± 0.08,0.425 ± 0.007,0.327 ± 0.022,,0.194 ± 0.028,0.226 ± 0.027
COc1cc2c(cc1OC)C(C)NCC2 (stereo not given),0.236 ± 0.0037,0.2925 ± 0.0014,0.275 ± 0.0075,0.225 ± 0.035,0.188 ± 0.0027,0.15 ± 0.0045,0.337 ± 0.049,0.349 ± 0.082,0.408 ± 0.011,0.323 ± 0.025,,,
